Potency and fluorescence, % of fluorescent control data for 40 compounds are collected here from PubChem BioAssay (Tox21).

A number with no mark means an inactive call. Where a call stands in place of a potency, no number is given. Activity calls are given as the source filed them. Calls come from the whole dose curve; as a rule, active = well fitted curve in the direction sought with a large enough effect in the repeat runs; inconclusive = weak or mixed curves; inactive = flat fitted curve, though single readings scatter.

The test can be described thus: qHTS assay to test for compound auto fluorescence at 460 nm (blue) in HepG2 cells (AID 720687). Particulars: autofluorescence 405/460 nm, 1 h; series mostly up to 91.3 µM. The text has this: U.S. Tox21 Program National Center for Advancing Translational Sciences [NCATS] NIH Chemical Genomics Center [NCGC] U.S. Environmental Protection Agency [EPA] National Institutes of Environmental Health Sciences [NIEHS] National Toxicology Program [NTP] U.S. Food and Drug Administration [FDA] Tox21 Assay Overview: Compound auto fluorescence often interferes with screening of the compound library against various biological targets and signaling pathways. Some of these compounds may have fluorophoric properties. Such properties may interfere with the assay outputs resulting in false positives and/or negatives. To decrease such complications and ensure the compound activities are relevant in terms of biological response, the Tox21 10K compound library was screened for auto fluorescence. From the fluorophores used as reporter signals in our screening assays, the auto fluorescence equivalencies of compounds against three fluorophores have been evaluated: Triamterene, Fluorescein and Rose Bengal sodium for blue, green and red fluorescence, respectively. The fluorescence intensities were measured using Excitation/Emission wavelengths at 405/460nm, 485/535nm and 540/590nm for blue, green and red labels, respectively. This assay includes the blue fluorescence data.
Tox21 Assay Protocol Summary: 2,000 HepG2 cells in 5 uL of culture medium (MEM containing 10% FBS) per well were dispensed into black wall/clear bottom 1536-well plates using a Multidrop Combi Dispenser (ThermoFisher Scientific, Waltham, MA). The assay plates were incubated overnight at 37 C to allow cell attachment to the well bottom, followed by the transfer of 23 nL compound or DMSO vehicle by a pintool work station (Kalypsys , San Diego, CA). After the assay plates were incubated for 1 hr at 37 C and 5% CO2, fluorescence intensities in the assay plates were measured by an Envision (PerkinElmer, Shelton, CT) plate reader using three labels for measuring blue, green and red fluorescence at […] 460, 535 and 590 nm respectively.
In general terms: In qHTS, concentration-response curves come from the screen itself.
As to `COc1cc(C(C)(C)C)c(O)c(C(C)(C)C)c1`, the Potency entry was “inactive”.
Same read-out and setting: as for `CC1(C)[C@H]2CC[C@]1(C)[C@H](O)C2`, the entry is “inactive”; as for `CC(=O)NCCCS(=O)(=O)O`, “inactive”; as for `COc1ccc([C@@H]2Sc3ccccc3N(CCN(C)C)C(=O)[C@@H]2OC(C)=O)cc1`, “inactive”.
On the same count and under the same terms, then `CC1=CC(=O)/C(=C(/C)O)C(=O)O1`, with “inactive”.
Same read-out and setting: as for `CN(c1nccc(=O)[nH]1)C1CCN(c2nc3ccccc3n2Cc2ccc(F)cc2)CC1`, the entry is “inactive”; as for `NC(N)=N/N=C/c1c(Cl)cccc1Cl`, “inactive”.
As to `CC(=O)O[C@@H]1C(=O)O[C@@H]2[C@H]1OC(=O)[C@@H]2OC(C)=O`, the Potency entry was “inactive”.
As to `C=CC(C)(CCC=C(C)C)OC(=O)c1ccccc1` (stereo not given), the Potency result was “inactive”.
For `Cc1occc1S`, the Potency result is “inactive”.
On the same count and under the same terms, then `CCCCCCCCCCCCCCCBr`, with “inactive”.
On to `CC[C@]12CCCN3CCc4c(n(c5ccccc45)C(=O)C1)[C@@H]32`, for which the fluorescence, % of fluorescent control was -0.0508% [at 18.6 µM].
In the case of `CC(O)C1CCCCC1` (stereo not given), the Potency result is “inactive”.
Turning to `CCCCc1cc2ccccc2c(OCCN(C)C)n1`, the fluorescence, % of fluorescent control was -0.0043% [at 18.6 µM].
Consider `CCCCCCc1ccc(N)cc1`, for which the Potency result is “inactive”.
On the same count and under the same terms, as for `CCCCCCCCCO`, the entry is “inactive”.
`CC(C)(C)C(=O)OCOP(=O)(COCCn1cnc2c(N)ncnc21)OCOC(=O)C(C)(C)C`: the Potency entry was “inactive”.
On to `Cc1ccccn1`, for which the Potency result is “inactive”.
Still for that read-out and setting: then `CC(C)(C)c1ccc(OCC2CO2)cc1` (stereo not given), with “inactive”; and `O=C(O)Cn1c(C(=O)Nc2nc(-c3ccccc3Cl)cs2)cc2ccccc21`, with “inactive”; and `C[C@@H](C1=C(CCN(C)C)Cc2ccccc21)c1ccccn1`, with “inactive”.
Same read-out and setting: as for `Cc1cc(C)c(S(=O)(=O)O)cc1N=Nc1cc(S(=O)(=O)O)c2ccccc2c1O`, the entry is “inactive”; as for `CC(Cc1cccc(C(F)(F)F)c1)NCCOC(=O)c1ccccc1` (stereo not given), “inactive”.
Regarding `Cc1ccc(O)c([C@H](CCN(C(C)C)C(C)C)c2ccccc2)c1`, the Potency entry is “inactive”.
Same read-out and setting: as for `FC(F)(F)C(F)(F)C(F)(F)C(F)(F)C(F)(F)C(F)(F)CCI`, the entry is “inactive”; as for `C#CCOC(=O)[C@@H](C)Oc1ccc(Oc2ncc(Cl)cc2F)cc1`, “inactive”.
`CC(=O)CC(=O)c1ccccc1`: the Potency result was “inactive”.
Take `COc1ccccc1OC(=O)Oc1ccccc1OC`: the Potency entry is “inactive”.
On the same count and under the same terms, as for `CN(C(=O)CCCOc1ccc2[nH]c(=O)ccc2c1)C1CCCCC1`, the entry is “inactive”; as for `Cc1cccc(C(C)(C)C)c1O`, “inactive”.
For the compound `CN1CCN(C2=Nc3cc(Cl)ccc3Nc3ccccc32)CC1`, the Potency entry is “inactive”.
Consider `CCCCCCCCCC(=O)OCC`, for which the Potency result was “inactive”.
Still for that read-out and setting: as for `O=C(O)Cc1sc(-c2ccccc2)nc1-c1ccc(Cl)cc1`, the entry is “inactive”; as for `CC(=O)c1ccc2c(c1)[C@H](NC(=O)c1ccc(F)cc1)[C@@H](O)C(C)(C)O2`, “inactive”; as for `C=Cc1c(C)c2cc3[nH]c(cc4nc(cc5nc(cc1[nH]2)C(C)=C5CCC(=O)O)C(CCC(=O)O)=C4C)c(C)c3C=C`, “inactive”.
On the same count and under the same terms, as for `O=S1(=O)N=C(O)c2ccccc21`, the entry is “inactive”.
On to `CCOC(=O)CC(C)C`, for which the Potency result is “inactive”.
`COC(=O)C(C)=O`: the Potency result is “inactive”.
The same measure, in the same setting: then `NC(=S)N/N=C/c1cccnc1`, with “inactive”.
Same read-out and setting: as for `CCOC(=O)C1=NN(c2ccccc2)C(=O)C1`, the entry is “inactive”.
